Data reported in PubChem BioAssay AID1878 (Sanford-Burnham Center for Chemical Genomics, 2009).
Screen size: about 1,000 compounds; about 200 (20%) were called active. The list is a sample of the results. Potency and affinity values are given separately. A number with no mark means an inactive call. Rule as the data show it: active = inhibition above about 55%; inactive = the rest.

What follows are compounds tested against Dual specificity protein phosphatase 3 (Homo sapiens) (UniProt P51452) (assay: VHR1 phosphatase inhibitors, biochemical (AID 1878)). Details: recombinant VHR phosphatase, fluorogenic substrate; at 13.3 µM; stronger effect = higher value.
Chain of Dual specificity protein phosphatase 3 (Homo sapiens) (P51452 whole entry, looked up): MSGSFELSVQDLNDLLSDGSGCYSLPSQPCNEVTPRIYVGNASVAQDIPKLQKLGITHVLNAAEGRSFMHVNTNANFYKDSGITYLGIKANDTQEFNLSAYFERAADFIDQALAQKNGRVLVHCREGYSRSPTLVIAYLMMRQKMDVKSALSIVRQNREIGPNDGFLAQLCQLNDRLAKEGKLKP

SMILES | inhibition
C=C(C)CCC(C)N1CCC(n2nccc2NC(=O)CCCc2ccccc2)CC1 (stereo not given) | -2.3%
Cc1csc(NC(=O)CCCC(=O)O)c1-c1nc2ccccc2s1 | 98.8% (active)
O=C(COc1ccccc1Cl)N1CCCCCCC1 | -0.6%
Cc1c(C)c2cc(Cl)c(OCC(=O)NC3CC(C)(C)NC(C)(C)C3)cc2oc1=O | -11.9%
O=C(Cn1cncn1)N/N=C/c1ccccc1Cl | -4.5%
CCOC(=O)C1=C(N)Oc2ccc3ccccc3c2C1c1ccc(O)c(OC)c1 (stereo not given) | -1.4%
COc1ccccc1N1CCN(S(=O)(=O)c2ccc3c(c2)CC(C)N3C(C)=O)CC1 (stereo not given) | 2.4%
Cc1c(C(=O)N2CCCCC2)c(S(=O)(=O)N2CCN(c3ccc(F)cc3)CC2)c(C)n1C | -7%
CCOc1ccc(C(=S)N2CCCC2)c(OCC)c1 | -7.2%
NC(=O)c1ccc(NC(=O)CS(=O)(=O)c2cn(CC(=O)N3CCCCC3)c3ccccc23)cc1 | -15.1%
COc1ccc(CCC(=O)NNC(=O)Nc2ccc(OC)c(OC)c2)cc1 | 1.3%
COc1cccc(N2CCN(c3ccc4nnc(CCC(=O)Nc5ccc(F)cc5F)n4n3)CC2)c1 | 6.6%
CC(=O)NC(Cc1ccc(F)cc1)C(=O)NC1CCN(S(=O)(=O)c2ccccc2)CC1 (stereo not given) | 41%
CCOc1ccc(C2NC(=O)c3ccccc3O2)cc1OC (stereo not given) | -17.6%
CCC(=O)N1CCN(c2ccc(NC(=O)c3ccc(N4CCOCC4)c([N+](=O)[O-])c3)cc2)CC1 | -6.9%
O=C1CSC(c2cccc([N+](=O)[O-])c2)N1Cc1ccccc1 (stereo not given) | 3.2%
CN(C)c1ccc(NS(=O)(=O)c2cc3c4c(c2)CC(=O)N4CCC3)cc1 | -8%
CCCOc1ccc(-c2c(C(=O)N/N=C/c3cccnc3)nnn2-c2nonc2N)cc1 | 96.5% (active)
O=C(CSc1n[nH]c(=O)[nH]c1=O)Nc1ccc2c(c1)C(=O)c1ccccc1C2=O | 98% (active)
COc1ccc(OC)c(N/C(N)=N/c2nc(C)cc(C)n2)c1 | -19.2%
C/C(=N\NC(=O)C1CCCC1)c1ccc(Cl)cc1 | 3.5%
Cc1occc1C(=O)N1CCCC(CCC(=O)NCc2ccc(F)c(F)c2)C1 (stereo not given) | -8.6%
CN(C)c1ccc(NC(=O)CN2C3CCCC2CC(NC(=O)c2ccccc2)C3)cc1 (stereo not given) | -12.8%
Cc1ccc2c(c1)c(CC(=O)Nc1ccc(C)c(F)c1)c(C(=O)O)n2C | -6.8%
CCOc1ccc(S(=O)(=O)N2CCOCC2)cc1NC(=O)CSCC(=O)Nc1cccc(C)c1 | -2.1%
